Laboratory results reported in PubChem BioAssay (NCATS).
Results filed as inconclusive are left out. Where a call stands in place of a potency, no number is given. Calls of active or inactive are those of the source. Unless noted, the call rests on the fitted dose curve; in most records, active means well fitted curve in the direction sought with a large enough effect; inconclusive means small, poorly fitted or top-dose-only effect, or another doubt; inactive means no such curve, though single readings can be large; an effect the other way counts as inactive or inconclusive.

Tests used:
[1] = molecular target: Atrial natriuretic peptide receptor 1 (Homo sapiens) (UniProt P16066); experiment: Natriuretic polypeptide receptor (hNpr1) antagonism - Pilot screen (AID 1347049; calls by dose curve;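 further: agonist-evoked cGMP luminescence read 20 min after hNppA addition; series mostly up to about 58 µM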)
Procedure, shortened: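 HEK293 cells expressing hNpr1 and GloSensor cGMP luciferase, 1500/well, loaded with 2% GloSensor reagent 2 h, compound 30 min at room temperature; luminescence read before and 20 min after 0.1 nM hNppA stimulation.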

[2] = molecular target: Atrial natriuretic peptide receptor 2 (Homo sapiens) (UniProt P20594); experiment: Natriuretic polypeptide receptor (hNpr2) antagonism - Pilot subtype selectivity assay (AID 1347050; calls by dose curve; further: potency means the concentration at half of the fitted maximal effect)
Procedure, shortened: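 HEK293 cells expressing hNpr2 and a GloSensor cGMP luciferase sensor, 1500/well, preloaded 2 h with 2% GloSensor reagent, compound 30 min, then 1 nM hNppC for 20 min. Antagonism from luminescence after versus baseline pre-read; LOPAC in 1:5 titrations.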

[3] = NS1 protein of Zika virus - qHTS assay to identify small molecule inhibitors in human HEK 293 cells (AID 1347053); further: series mostly up to about 46 µM; nearly all actives have a fitted effect of over 55% in size
Procedure, shortened: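 Inhibition of NS1 expression was scored in HEK 293 cells given compound 1 h ahead of MR766 virus (MOI = 0.5). Following 24 h at 37 C, two anti-NS1 antibodies generated a TR-FRET signal, scaled between uninfected and infected controls.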

[4] = molecular target: T1, Tyrosine-protein phosphatase non-receptor type substrate 1 (Homo sapiens) + Leukocyte surface antigen CD47 (Homo sapiens) (UniProt P78324+Q08722); experiment: CD47-SIRPalpha protein protein interaction - LANCE assay qHTS validation (AID 1347057; active means well fitted curve in the direction sought with a large enough effect in the signal ratio, with a control signal flat, not every such curve was filed as active; the % refers to the signal ratio; further: series mostly up to about 38 µM)
Procedure, shortened: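 First, His-tagged CD47 and Eu-labelled anti-His antibody met the compound for 30 min; next, site-specifically biotinylated SIRPalpha was added for 30 min; finally streptavidin-APC was added before reading the TR-FRET ratio.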

[5] = molecular target: T1, Tyrosine-protein phosphatase non-receptor type substrate 1 (Homo sapiens) + Leukocyte surface antigen CD47 (Homo sapiens); experiment: CD47-SIRPalpha protein protein interaction - HTRF assay qHTS validation (AID 1347058; active means well fitted curve in the direction sought with a large enough effect in the signal ratio, not every such curve was filed as active; the % refers to the signal ratio;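 further: recombinant soluble extracellular CD47 with His tag and biotinylated SIRPalpha domains; series mostly up to about 38 µM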)
Procedure, shortened: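 TR-FRET read (Ch1/Ch2 ratio) of soluble extracellular CD47 and Avi-biotinylated SIRPalpha domains in PBS pH 7.4 with 0.05% IGEPAL; 7-point compound titration. Sequential 30 min room-temperature steps; non-biotinylated SIRPalpha as control inhibitor.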

[6] = molecular target: T1, Tyrosine-protein phosphatase non-receptor type substrate 1 (Homo sapiens) + Leukocyte surface antigen CD47 (Homo sapiens); experiment: CD47-SIRPalpha protein protein interaction - Alpha assay qHTS validation (AID 1347059);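 further: bead proximity luminescence from CD47 binding SIRPalpha after compound preincubation with SIRPalpha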
Procedure, shortened: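 Biotinylated Avi-tagged SIRPalpha (25 nM) preincubated 30 min with compound, then His-tagged CD47 (12.5 nM) added 30 min; AlphaScreen with Ni-NTA acceptor and streptavidin donor beads. PBS pH 7.4, 0.05% IGEPAL, room temperature; 7-point titrations.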

[7] = molecular target: Parathyroid hormone/parathyroid hormone-related peptide receptor (Homo sapiens) (UniProt Q03431); experiment: qHTS for PTHR1 Agonists: Optimization Screen against the NCGC LOPAC library (AID 1347079);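 further: GloSensor cAMP luminescence in HEK-293 GP2 cells expressing human PTHR1 with IBMX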
Procedure, shortened: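 Agonist readout: GloSensor cAMP luminescence, read after 15 min at room temperature. HEK-293-derived GP2 line carries PTHR1; compounds tested as a titration for 1 hr at 37C in presence of IBMX. M-PTH (1-15) served as control.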

[8] = qHTS of pediatric cancer cell lines to identify multiple opportunities for drug repurposing: Primary screen for TC32 cells (AID 1347089); further: nearly all actives have a fitted effect of over 60% in size; further: potency means the concentration at half of the fitted maximal effect
Procedure, shortened: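 Luminescent CellTiter-Glo read-out of metabolically active TC32 cells after 48 h compound exposure. Primary: MIPE 11-point, 0.78 nM–46 µM; NPC 8-point, 0.59 nM–46 µM. Confirmatory: 11-point dilutions.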

[9] = qHTS of pediatric cancer cell lines to identify multiple opportunities for drug repurposing: Primary screen for DAOY cells (AID 1347090); further: nearly all actives have a fitted effect of over 55% in size; further: potency means the concentration at half of the fitted maximal effect
Procedure, shortened: (§1)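 Viability measured as metabolically active cells via CellTiter-Glo luminescence following 48 hours of compound exposure, 11-point dilutions in confirmatory testing. 500-1,000 cells/well plated 5 hours before dosing; controls were DMSO and 2.3 µM bortezomib.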

[10] = qHTS of pediatric cancer cell lines to identify multiple opportunities for drug repurposing: Primary screen for SJ-GBM2 cells (AID 1347091); further: potency means the concentration at half of the fitted maximal effect
Procedure, shortened: as §1

T1 sequence (P78324 whole entry, looked up): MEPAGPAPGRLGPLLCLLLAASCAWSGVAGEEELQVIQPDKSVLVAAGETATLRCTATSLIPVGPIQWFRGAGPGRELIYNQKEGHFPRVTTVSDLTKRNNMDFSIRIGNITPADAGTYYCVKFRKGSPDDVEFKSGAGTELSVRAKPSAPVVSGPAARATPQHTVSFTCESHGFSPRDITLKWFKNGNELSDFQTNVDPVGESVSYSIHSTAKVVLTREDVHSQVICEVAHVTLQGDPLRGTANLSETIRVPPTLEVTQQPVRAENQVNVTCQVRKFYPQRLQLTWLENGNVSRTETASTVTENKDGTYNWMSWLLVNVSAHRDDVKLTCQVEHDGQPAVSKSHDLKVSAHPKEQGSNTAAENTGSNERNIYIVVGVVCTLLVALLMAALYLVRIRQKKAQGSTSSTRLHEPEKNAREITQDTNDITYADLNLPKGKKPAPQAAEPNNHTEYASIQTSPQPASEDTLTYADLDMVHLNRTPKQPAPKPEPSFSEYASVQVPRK
T1 sequence (Q08722 whole entry, looked up): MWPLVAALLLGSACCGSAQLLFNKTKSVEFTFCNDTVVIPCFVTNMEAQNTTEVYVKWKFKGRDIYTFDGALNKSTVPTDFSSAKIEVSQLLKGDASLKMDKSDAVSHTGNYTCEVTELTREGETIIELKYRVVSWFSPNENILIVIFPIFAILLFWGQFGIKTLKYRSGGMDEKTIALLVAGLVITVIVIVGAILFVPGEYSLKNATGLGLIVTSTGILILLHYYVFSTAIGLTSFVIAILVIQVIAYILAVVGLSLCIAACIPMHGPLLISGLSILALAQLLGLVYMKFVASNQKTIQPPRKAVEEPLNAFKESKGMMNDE
Sequence of Atrial natriuretic peptide receptor 1 (Homo sapiens) (P16066 whole entry, looked up): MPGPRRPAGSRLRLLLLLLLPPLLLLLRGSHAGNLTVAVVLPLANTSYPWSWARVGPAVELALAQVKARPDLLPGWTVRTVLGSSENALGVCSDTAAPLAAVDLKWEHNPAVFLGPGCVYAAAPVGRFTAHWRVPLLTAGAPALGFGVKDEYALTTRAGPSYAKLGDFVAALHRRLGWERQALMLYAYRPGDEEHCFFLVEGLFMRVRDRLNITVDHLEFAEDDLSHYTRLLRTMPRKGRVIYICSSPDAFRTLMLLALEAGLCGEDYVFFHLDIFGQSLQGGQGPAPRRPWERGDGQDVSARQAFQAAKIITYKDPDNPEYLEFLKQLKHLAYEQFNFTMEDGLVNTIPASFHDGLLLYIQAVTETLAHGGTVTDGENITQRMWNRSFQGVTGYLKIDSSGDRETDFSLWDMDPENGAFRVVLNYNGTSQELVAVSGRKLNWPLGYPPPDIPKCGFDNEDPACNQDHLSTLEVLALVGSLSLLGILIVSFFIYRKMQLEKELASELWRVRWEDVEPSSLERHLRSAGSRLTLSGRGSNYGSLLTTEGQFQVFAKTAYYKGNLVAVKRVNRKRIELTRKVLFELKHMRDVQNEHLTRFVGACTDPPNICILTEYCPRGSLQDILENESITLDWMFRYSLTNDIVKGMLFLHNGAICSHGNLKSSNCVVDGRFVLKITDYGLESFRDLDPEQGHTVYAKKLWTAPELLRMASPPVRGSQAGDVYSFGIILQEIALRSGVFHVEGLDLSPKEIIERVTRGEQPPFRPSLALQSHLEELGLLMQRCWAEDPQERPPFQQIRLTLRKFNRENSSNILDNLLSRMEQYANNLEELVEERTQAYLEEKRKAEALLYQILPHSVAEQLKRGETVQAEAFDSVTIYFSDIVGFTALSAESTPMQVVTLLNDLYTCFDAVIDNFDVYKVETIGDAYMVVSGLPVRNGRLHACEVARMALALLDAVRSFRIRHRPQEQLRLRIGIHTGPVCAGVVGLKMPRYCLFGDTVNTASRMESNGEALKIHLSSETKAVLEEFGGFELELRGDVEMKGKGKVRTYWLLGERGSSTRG
Sequence of Parathyroid hormone/parathyroid hormone-related peptide receptor (Homo sapiens) (Q03431 whole entry, looked up): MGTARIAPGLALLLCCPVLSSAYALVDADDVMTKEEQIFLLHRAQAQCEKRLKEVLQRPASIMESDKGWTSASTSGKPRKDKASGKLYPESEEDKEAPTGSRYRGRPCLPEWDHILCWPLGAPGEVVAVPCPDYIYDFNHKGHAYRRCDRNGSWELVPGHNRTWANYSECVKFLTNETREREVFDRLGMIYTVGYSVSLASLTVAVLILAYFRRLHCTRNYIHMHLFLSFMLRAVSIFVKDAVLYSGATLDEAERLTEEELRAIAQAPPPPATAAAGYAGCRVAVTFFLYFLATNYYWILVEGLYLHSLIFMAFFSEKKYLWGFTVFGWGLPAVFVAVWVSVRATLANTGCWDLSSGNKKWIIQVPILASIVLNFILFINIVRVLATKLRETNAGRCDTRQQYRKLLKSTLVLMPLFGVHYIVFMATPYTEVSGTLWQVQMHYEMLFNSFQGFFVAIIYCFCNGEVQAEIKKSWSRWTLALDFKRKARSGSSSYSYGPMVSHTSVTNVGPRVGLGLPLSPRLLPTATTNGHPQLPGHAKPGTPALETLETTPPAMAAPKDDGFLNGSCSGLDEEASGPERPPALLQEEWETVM
Sequence of Atrial natriuretic peptide receptor 2 (Homo sapiens) (P20594 whole entry, looked up): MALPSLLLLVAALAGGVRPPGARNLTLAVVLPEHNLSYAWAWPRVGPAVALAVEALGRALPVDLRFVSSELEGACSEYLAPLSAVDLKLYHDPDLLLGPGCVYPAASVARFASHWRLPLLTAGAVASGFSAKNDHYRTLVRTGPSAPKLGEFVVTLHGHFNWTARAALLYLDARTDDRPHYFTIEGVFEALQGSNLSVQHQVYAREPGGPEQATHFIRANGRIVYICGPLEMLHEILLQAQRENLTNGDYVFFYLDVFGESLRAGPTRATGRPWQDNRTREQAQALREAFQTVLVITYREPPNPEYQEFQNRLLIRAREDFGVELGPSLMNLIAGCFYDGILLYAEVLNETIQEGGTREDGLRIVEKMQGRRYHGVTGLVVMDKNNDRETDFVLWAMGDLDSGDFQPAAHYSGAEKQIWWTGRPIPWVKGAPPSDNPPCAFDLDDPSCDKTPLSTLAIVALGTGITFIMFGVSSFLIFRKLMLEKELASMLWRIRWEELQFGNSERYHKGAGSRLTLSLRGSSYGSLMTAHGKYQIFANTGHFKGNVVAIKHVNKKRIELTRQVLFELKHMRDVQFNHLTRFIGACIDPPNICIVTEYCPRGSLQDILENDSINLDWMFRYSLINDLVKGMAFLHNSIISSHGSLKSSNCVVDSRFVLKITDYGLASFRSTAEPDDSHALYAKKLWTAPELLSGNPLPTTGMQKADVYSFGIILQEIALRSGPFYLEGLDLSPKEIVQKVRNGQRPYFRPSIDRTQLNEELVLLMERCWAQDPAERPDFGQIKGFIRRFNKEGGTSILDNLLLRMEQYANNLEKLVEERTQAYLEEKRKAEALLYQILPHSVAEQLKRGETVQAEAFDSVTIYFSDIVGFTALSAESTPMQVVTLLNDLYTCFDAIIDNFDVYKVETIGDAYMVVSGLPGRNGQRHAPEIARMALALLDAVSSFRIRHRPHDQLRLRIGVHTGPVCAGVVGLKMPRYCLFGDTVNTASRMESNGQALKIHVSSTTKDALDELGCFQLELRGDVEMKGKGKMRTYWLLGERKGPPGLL

Compound	outcome [1]	Potency [2]	Potency [3]	outcome [4]	outcome [5]	outcome [6]	outcome [7]	Potency [8]	Potency [9]	Potency [10]
CCn1cc(C(=O)O)c(=O)c2cc(F)c(N3CCNC(C)C3)c(F)c21 (centres undefined)	inactive	inactive	inactive	inactive	inactive	inactive	inactive	inactive	inactive	inactive
CC(C)C[C@H](NC(=O)[C@@H](O)[C@H](N)Cc1ccccc1)C(=O)O	inactive	inactive	inactive	inactive	inactive	inactive	inactive	inactive	–	–
O=C1CCC(N2C(=O)c3ccccc3C2=O)C(=O)N1 (centres undefined)	inactive	inactive	inactive	inactive	inactive	inactive	inactive	inactive	inactive	–
CC(C)NCC(O)COc1ccc(COCCOC(C)C)cc1 (centres undefined)	inactive	inactive	inactive	inactive	inactive	inactive	inactive	inactive	inactive	inactive
Clc1cccc(Cl)c1NC1=NCCN1	inactive	inactive	inactive	inactive	inactive	inactive	inactive	inactive	inactive	inactive
O=C1CCc2cc(OCCCCc3nnnn3C3CCCCC3)ccc2N1	inactive	inactive	inactive	inactive	inactive	inactive	inactive	inactive	inactive	–
O=c1n(CCCN2CCN(c3cccc(Cl)c3)CC2)nc2ccccn12	inactive	inactive	inactive	inactive	inactive	inactive	inactive	inactive	inactive	inactive
N[C@@H]1CONC1=O	inactive	inactive	inactive	inactive	inactive	inactive	inactive	inactive	inactive	inactive
CCC(C)N(C)C(=O)c1cc2ccccc2c(-c2ccccc2Cl)n1 (centres undefined)	inactive	inactive	inactive	inactive	inactive	inactive	inactive	inactive	inactive	inactive
O=NN(CCCl)C(=O)NCCCl	inactive	inactive	inactive	inactive	inactive	inactive	inactive	inactive	inactive	inactive
CC(C)(Sc1ccc(CCN(CCCCC2CCCCC2)C(=O)NC2CCCCC2)cc1)C(=O)O	inactive	inactive	inactive	inactive	inactive	inactive	inactive	inactive	–	–
OC(CCN1CCCCC1)(c1ccccc1)C1CC2C=CC1C2 (centres undefined)	inactive	inactive	inactive	inactive	inactive	inactive	inactive	inactive	inactive	inactive
O=C(O)COCCN1CCN(C(c2ccccc2)c2ccc(Cl)cc2)CC1 (centres undefined)	inactive	13.1 µM (active)	inactive	inactive	inactive	inactive	inactive	inactive	inactive	inactive
CN1CCN(CCCN2c3ccccc3Sc3ccc(C(F)(F)F)cc32)CC1	inactive	–	inactive	–	–	–	inactive	inactive	inactive	18.7 µM (active)
CCc1cncnc1N1CCN(Cc2nc3ccc(C(F)(F)F)cc3[nH]2)CC1	–	–	inactive	inactive	inactive	inactive	–	inactive	18.7 µM (active)	inactive
O=C(Nc1nc2ccccc2n1CCN1CCOCC1)c1cccc([N+](=O)[O-])c1	inactive	–	inactive	inactive	–	inactive	inactive	inactive	7.43 µM (active)	14.8 µM (active)

Compound	outcome [1]	Potency [2]	Potency [3]	outcome [4]	outcome [5]	outcome [6]	outcome [7]	Potency [8]	Potency [9]	Potency [10]
O=C(O)CCc1ccc(NCc2cccc(Oc3ccccc3)c2)cc1	–	–	inactive	inactive	inactive	inactive	–	inactive	inactive	inactive
NNCCc1ccccc1	inactive	inactive	inactive	inactive	–	inactive	inactive	inactive	inactive	inactive
CCOc1ccc(Cc2cc([C@@H]3O[C@H](CO)[C@@H](O)[C@H](O)[C@@H]3O)ccc2Cl)cc1	–	–	inactive	–	–	–	–	inactive	–	–
CCCCNc1cc(C(=O)O)cc(S(N)(=O)=O)c1Oc1ccccc1	inactive	inactive	inactive	inactive	–	–	inactive	inactive	inactive	–
COc1c(Cl)cc2c([nH]c3cnccc32)c1NC(=O)c1cccnc1C	–	–	inactive	–	–	–	–	–	–	–
NC(N)=NC(=O)c1nc(Cl)c(N)nc1N	inactive	inactive	inactive	inactive	–	inactive	inactive	inactive	–	inactive
O=S(=O)(N=Cc1c(O)ccc2ccccc12)c1cccs1	–	–	inactive	–	–	–	–	inactive	–	–
Nc1nc2c(ncn2COCCO)c(=O)[nH]1	–	inactive	inactive	inactive	inactive	inactive	inactive	inactive	inactive	inactive
COc1ccccc1[C@H](c1cccc2ccccc12)[C@@](C)(C#N)C(=O)N1CCC(c2cccc(C(F)(F)F)c2)CC1	–	–	inactive	–	–	–	–	–	–	–
C#Cc1cccc(Nc2ncnc3cc(OCCOC)c(OCCOC)cc23)c1	–	–	inactive	–	–	–	–	–	–	–
CCn1c(-c2nonc2N)nc2c(C#CC(C)(C)O)ncc(OC[C@H]3CCCNC3)c21	–	–	inactive	–	–	–	–	–	–	–
O=C(Nc1ccc(F)c(C(F)(F)F)c1)Nc1nnc(-c2ccncc2)s1	–	–	inactive	–	–	–	–	inactive	–	–
CCOC(=O)N[C@@H]1CC[C@@H]2[C@@H](C1)C[C@H]1C(=O)O[C@H](C)[C@H]1[C@@H]2C=Cc1ccc(-c2cccc(F)c2)cn1	–	–	inactive	–	–	–	–	inactive	–	–
Cc1[nH]c(=O)c(C#N)cc1-c1ccncc1	inactive	inactive	inactive	inactive	–	inactive	inactive	–	inactive	inactive
CCOc1cc(N2CCC(O)CC2)ccc1Nc1ncc2c(n1)N(C)c1ccccc1C(=O)N2C	–	–	inactive	–	–	–	–	23.4 µM (active)	–	–
O=C(c1cc(Cc2n[nH]c(=O)c3ccccc23)ccc1F)N1CCN(C(=O)C2CC2)CC1	–	–	inactive	–	–	–	–	16.5 µM (active)	–	–
